According to the supplement of paper PMC9694430:

What was measured:
Test in all cases: thermal shift delta Tm vs DMSO control; higher = stronger stabilization (binding)
Details in all cases: 12.5 µM; protein concentration 2 µM
[1] = tested on: LOC_OS02G45750-cb003
Method in brief: (§1)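 Thermal shift values come from differential scanning fluorimetry on purified rice kinase domains made in E. coli, with melting temperatures obtained from Boltzmann fits. Samples of 19.5 μl held 2 μM kinase, 100 mM potassium phosphate pH 7.5, 150 mM NaCl, 10% glycerol, 5 × SYPRO Orange and compound in DMSO, and were heated from 25°C to 95°C at 0.05°C/s. Each shift is a triplicate mean relative to the DMSO-only protein sample.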

[2] = tested on: LOC_OS02G54510-cb004
Method in brief: as §1

[3] = tested on: LOC_OS03G04050-cb001
Method in brief: as §1

[4] = tested on: LOC_OS03G12390-cb001
Method in brief: as §1

[5] = tested on: LOC_OS03G27990-cb004
Method in brief: as §1

[6] = tested on: LOC_OS03G50450-cb001
Method in brief: as §1

[7] = tested on: LOC_OS03G50810-cb003
Method in brief: as §1

[8] = tested on: LOC_OS04G35114-cb001
Method in brief: as §1

[9] = tested on: T1, LOC_OS04G38480-cb003
T1 sequence (whole entry): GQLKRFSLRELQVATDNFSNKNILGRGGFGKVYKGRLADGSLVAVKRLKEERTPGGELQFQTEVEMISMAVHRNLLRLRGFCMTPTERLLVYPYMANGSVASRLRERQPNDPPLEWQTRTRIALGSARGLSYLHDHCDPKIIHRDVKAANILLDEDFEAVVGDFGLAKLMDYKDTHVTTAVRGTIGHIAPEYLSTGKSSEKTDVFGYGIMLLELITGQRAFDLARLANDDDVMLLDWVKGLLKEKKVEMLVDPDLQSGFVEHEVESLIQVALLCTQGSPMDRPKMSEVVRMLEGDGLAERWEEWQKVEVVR
Method in brief: as §1

[10] = tested on: T2, LOC_OS04G41100-cb001
T2 sequence (whole entry): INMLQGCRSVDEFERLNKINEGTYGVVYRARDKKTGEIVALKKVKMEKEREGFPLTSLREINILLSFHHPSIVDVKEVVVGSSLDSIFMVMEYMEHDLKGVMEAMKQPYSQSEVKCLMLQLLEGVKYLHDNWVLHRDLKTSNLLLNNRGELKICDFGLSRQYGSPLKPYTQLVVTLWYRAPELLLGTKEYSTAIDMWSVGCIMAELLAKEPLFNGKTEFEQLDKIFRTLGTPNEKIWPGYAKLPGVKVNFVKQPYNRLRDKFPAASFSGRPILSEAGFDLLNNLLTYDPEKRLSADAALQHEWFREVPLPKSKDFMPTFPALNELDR
Method in brief: as §1

[11] = tested on: LOC_OS04G57630-cb004
Method in brief: as §1

[12] = tested on: LOC_OS05G07850-cb002
Method in brief: as §1

[13] = tested on: LOC_OS05G16824-cb004
Method in brief: as §1

[14] = tested on: LOC_OS05G28520-cb001
Method in brief: as §1

[15] = tested on: LOC_OS05G30820-cb001
Method in brief: as §1

[16] = tested on: LOC_OS05G43570-cb004
Method in brief: as §1

[17] = tested on: LOC_OS06G16330-cb003
Method in brief: as §1

[18] = tested on: T3, LOC_OS06G22820-cb001
T3 sequence (whole entry): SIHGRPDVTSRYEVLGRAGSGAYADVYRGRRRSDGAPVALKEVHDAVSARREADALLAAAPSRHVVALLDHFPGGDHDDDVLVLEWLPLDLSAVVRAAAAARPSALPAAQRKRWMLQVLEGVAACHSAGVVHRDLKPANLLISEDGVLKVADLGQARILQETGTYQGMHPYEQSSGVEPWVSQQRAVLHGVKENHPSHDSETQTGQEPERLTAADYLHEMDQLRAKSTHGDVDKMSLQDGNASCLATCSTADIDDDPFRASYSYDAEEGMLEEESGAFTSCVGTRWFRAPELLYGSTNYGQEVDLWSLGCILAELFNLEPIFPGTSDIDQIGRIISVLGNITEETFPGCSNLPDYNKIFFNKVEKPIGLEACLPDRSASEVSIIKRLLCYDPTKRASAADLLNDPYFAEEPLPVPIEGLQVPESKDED
Method in brief: as §1

[19] = tested on: LOC_OS07G06570-cb004
Method in brief: as §1

[20] = tested on: LOC_OS07G07230-cb001
Method in brief: as §1
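Also: purified Escherichia coli-expressed rice kinase domain construct.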

Chain of LOC_OS06G16330-cb003 (as listed by the source): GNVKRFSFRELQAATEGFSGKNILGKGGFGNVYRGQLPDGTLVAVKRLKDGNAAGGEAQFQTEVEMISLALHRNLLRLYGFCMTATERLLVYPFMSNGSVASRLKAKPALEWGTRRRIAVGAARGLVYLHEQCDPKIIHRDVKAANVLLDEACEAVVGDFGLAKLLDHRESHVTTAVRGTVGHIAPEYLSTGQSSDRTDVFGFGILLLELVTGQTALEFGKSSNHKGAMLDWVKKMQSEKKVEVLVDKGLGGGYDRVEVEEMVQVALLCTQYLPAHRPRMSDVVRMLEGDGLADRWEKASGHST

Compound	thermal shift delta Tm [1] [°C]	thermal shift delta Tm [2] [°C]	thermal shift delta Tm [3] [°C]	thermal shift delta Tm [4] [°C]	thermal shift delta Tm [5] [°C]	thermal shift delta Tm [6] [°C]	thermal shift delta Tm [7] [°C]	thermal shift delta Tm [8] [°C]	thermal shift delta Tm [9] [°C]	thermal shift delta Tm [10] [°C]	thermal shift delta Tm [11] [°C]	thermal shift delta Tm [12] [°C]	thermal shift delta Tm [13] [°C]	thermal shift delta Tm [14] [°C]	thermal shift delta Tm [15] [°C]	thermal shift delta Tm [16] [°C]	thermal shift delta Tm [17] [°C]	thermal shift delta Tm [18] [°C]	thermal shift delta Tm [19] [°C]	thermal shift delta Tm [20] [°C]
O=c1cc(-c2cccc3c2Sc2ccccc2S3)oc(N2CCOCC2)c1	0.06	-0.02	0.45	0.59	-0.19	-0.07	0.13	-0.05	1.71	0.74	-0.22	0.85	0.1	0.74	0.44	0.13	-0.34	0.79	0.35	-0.3
N#CC1(c2ccc(NC(=O)c3cccnc3NCc3ccncc3)cc2)CCCC1 [Apatinib]	0.45	1.36	0.07	-0.19	0.11	0.69	0.22	0.72	0.83	0.11	0.34	0.8	-5.15	0.2	0.66	0.51	-0.32	0.38	1.2	0.05
COc1cc(Nc2ncc(F)c(Nc3ccc4c(n3)N(COP(=O)(O)O)C(=O)C(C)(C)O4)n2)cc(OC)c1OC [R788 (Fostamatinib) Disodium]	2.5	0.47	0.33	1.17	1.08	7.52	2.27	2.02	2.06	0.34	0.34	7.08	6.19	0.86	1.5	0.56	6.28	0.9	1.71	0.59
C=CC(=O)N1CCN(CCCn2c(=O)c(-c3c(Cl)c(OC)cc(OC)c3Cl)cc3cnc(NC)nc32)CC1	1.93	0.21	0.58	-0.09	0.48	0.92	0.26	-0.04	0.5	0.38	0.34	0.01	3.63	-0.19	0.06	0.18	-0.29	0.15	0.73	1.75
CC(C)(C)Cn1c(N)nc2ccc(-c3[nH]c(C(C)(C)C)nc3-c3ccc(F)cc3)nc21	0.45	0.25	0.52	-0.25	0.28	0.23	0.13	0.02	0.12	0.22	-1.17	1.45	-0.61	0.04	0.34	0.33	0.24	0.34	0.31	0.21
O=C(O)c1ccc(-c2c[nH]c3ncc(-c4ccccc4)cc23)cc1C1CCCC1	1.28	0.31	0.69	0.39	0.6	1.12	0.8	2.01	4.2	0.44	3.53	6.21	4.46	1.1	0.74	-0.07	10.4	0.29	-3.29	0.05
Cc1cc(C(=O)NOCCO)c(Nc2ccc(I)cc2F)n(C)c1=O	-0.39	0.03	0.19	-0.3	0.02	1.11	-0.06	0.41	0.64	0.58	0.11	0.04	-9.58	-0.17	0.7	0.18	-0.11	0.38	1.15	0.15
CC1=C(C(=O)Nc2cc3cn[nH]c3cc2F)C(c2ccc(C(F)(F)F)cc2)CC(=O)N1 (stereo not given)	0.16	0.13	0.03	0.32	-0.07	0.15	0.56	0.15	0	0.48	-0.15	0.48	-6.69	-0.3	0.33	1.08	-0.13	0.24	0.71	0.37
COc1ccc(C(=O)Nc2sc3c(c2C(N)=O)CCCC3)cc1OC	3.21	0.13	0.38	0.22	0.12	0.38	1.2	3.8	3.31	0.28	0.24	5.8	-1.08	0.65	0.5	0.59	5.12	0.46	1.73	0.5
Cc1cc(Nc2ncnc3ccc(-c4ccc(CNCCS(C)(=O)=O)o4)cc23)ccc1Oc1ccn2ncnc2c1 [HER2-Inhibitor-1]	2.59	0.24	0.79	0.49	0.37	0.76	1.21	4.39	1.57	0.72	2.09	6.61	2.73	1.2	0.57	0.41	3.81	0.78	1.57	0.55
Cc1c[nH]c(/C=C2\C(=O)Nc3ccccc32)c1CCC(=O)O	2.76	0.94	0.06	8	0.79	4.67	2.36	8.73	3.46	0.43	0.5	6.66	7.29	0.67	2.14	0.11	9.94	0.18	0.84	0.79
CCCNC(=O)Nc1ccc(Oc2ncnc3cc(OC)c(OC)cc23)cc1Cl	-0.23	-0.21	-0.21	0.74	-0.33	-0.08	0.49	0.48	-0.17	-0.34	0.94	5.45	-1.66	-0.19	0.49	0.07	1.43	0.78	0.73	0.03
CC[C@@](C)(Nc1ccnc(-c2c[nH]c3ncccc23)n1)C(=O)NCC(F)(F)F [Decernotinib (VX-509)]	1.82	0.32	0.47	0.52	0.33	0.54	1.35	1.32	3.52	0.25	0.07	9.28	2.45	0.87	0.49	0.57	8.57	0.47	0.54	0.24
